# PI5P4Ka inh: blocks human PI5P4K alpha kinase activity | PI5P4Kalpha enzyme, ADP-Glo luminescence, 60 min; stronger effect = lower value | max response, % | hit rate 1.2% among 330,000; active = max response of -50% or lower; inconclusive = between -30% and -50%; inactive = -30% or higher; note: value at the top dose of about 77 µM; % is set by controls: 0 for no effect and ±100 for the full control effect
#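 Controls without substrate or without enzyme flank wells where PI5P4Kalpha converts substrate using 5 microM ATP (final). Incubation lasts 60 minutes at room temperature; ADP formed is read by ADP-Glo luminescence.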
# WRN helicase inh-1: inhibitors of human WRN helicase; WRN helicase unwinding, fluorescent forked duplex, kinetic; Potency, µM (top dose mostly 114 µM), for the others: at the highest dose activity change, negative = inhibition, most hits filed as inhibitors; hit rate 0.46% among 360,000; Q14191; note: potency is the fitted concentration of half-maximal effect; % is set by controls: 0 for no effect and ±100 for the full control effect; nearly all actives have a fitted effect of over 55% in size
#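 Kinetic red-fluorescence monitoring (525/598 nm) tracks WRN helicase activity after 100 nM fluorophore-quencher forked duplex and 2 mM ATP are added to 20 nM enzyme pretreated 15 min at room temperature with compound.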
# Pol iota inh: DNA polymerase iota (human) inhibition. Pol iota fluorescent replication assay, 10 min. hit rate 1% among 390,000. Potency, µM (top dose mostly 115 µM), inactives show at the highest dose activity, negative = inhibition, most hits filed as inhibitors; note: potency is the fitted concentration of half-maximal effect
#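 Fluorescent replication assay read twice, at 0 min and 10 min after adding 50 nM (final) substrate. Enzyme (10 nM) and compounds were first incubated 15 min at room temperature; enzyme-free buffer wells were negative controls.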
# Pol eta inh-1: inhibitors of human DNA polymerase eta; Q9Y253; recombinant Pol eta, fluorescent DNA replication assay; Potency, µM (series often up to 114 µM), for inactives: at the highest dose activity change, negative = inhibition, usual class: inhibitors; hit rate 1.2% among 390,000; note: potency is the fitted concentration of half-maximal effect; % is set by controls: 0 for no effect and ±100 for the full control effect
#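 Pol eta at 10 nM preincubated with compounds 15 min at room temperature; reaction started with fluorescent substrate (50 nM final) and read kinetically at 0 and 10 min.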
# Pol kappa inh-1: DNA polymerase kappa (human) inhibition. hit rate 0.53% among 400,000. purified Pol kappa, fluorescent DNA synthesis assay, 10 min. Potency, µM (titrated, usually from 107 µM), without a hit: at the top dose activity, negative = inhibition, usual class: inhibitors. Q9UBT6; note: potency is the fitted concentration of half-maximal effect; % is set by controls: 0 for no effect and ±100 for the full control effect
#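 Kinetic fluorescence screen: compound preincubated 15 min RT with 10 nM enzyme; 50 nM substrate (final) initiates; reads at 0/10 min.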
# POLB inh: blocks human DNA polymerase beta activity; Pol beta primer extension/strand displacement, fluorescence kinetic; Potency, µM (highest dose often 114 µM), inactives show at the highest dose activity change, negative = inhibition, most hits filed as inhibitors; hit rate 1.3% among 340,000; AID 485314; note: potency is the fitted concentration of half-maximal effect; % is set by controls: 0 for no effect and ±100 for the full control effect
#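 Kinetic readout of DNA synthesis with strand displacement by Pol beta. Compound and 10 nM enzyme sit 15 min at room temperature; 50 nM substrate starts the reaction, read immediately and at 10 min.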
# PGK validate: TbPGK inhibition, hit validation. Potency, µM (titrated, usually from 57.5 µM), without a hit: at the top dose activity change, negative = inhibition, usual class: inhibitors. shares compounds with Pol kappa inh-1. hit rate 79% among 500. TbPGK coupled GAPDH assay, Kinase-Glo luminescence; note: potency is the fitted concentration of half-maximal effect; % is set by controls: 0 for no effect and ±100 for the full control effect; nearly all actives have a fitted effect of over 65% in size
# Pol iota confirm: Confirm cherry-picked inhibitors of human polymerase iota. AID 720496. Pol iota primer extension, TAMRA/BHQ fluorescence. shares compounds with Pol kappa inh-1. hit rate 77% among 1,500. Potency, µM, usual class: inhibitors; note: potency is the fitted concentration of half-maximal effect
# Pol kappa inh-2: Pol kappa (human) inhibition, cherry-pick confirmation; purified Pol-kappa, fluorescent strand-displacement substrate; Potency, µM, actives largely listed as inhibitors; hit rate 76% among 920; shares compounds with Pol eta inh-1; note: potency is the fitted concentration of half-maximal effect
# Pol eta inh-2: confirmation of human DNA polymerase eta inhibitors; shares compounds with Pol eta inh-1; Pol eta primer extension, TAMRA/BHQ fluorescence, 10 min; Potency, µM, usual class: inhibitors; hit rate 64% among 2,600; AID 720502; note: potency is the fitted concentration of half-maximal effect
# WRN helicase inh-2: confirmation of human WRN helicase inhibitors; hit rate 63% among 610; Potency, µM (doses to about 57.1 µM), without a hit: at the highest dose activity, negative = inhibition, actives largely listed as inhibitors; WRN helicase DNA unwinding, fluorescence kinetic; shares compounds with WRN helicase inh-1; note: potency is the fitted concentration of half-maximal effect; nearly all actives have a fitted effect of over 65% in size
# TO displacement: counter-screen for WRN helicase inhibitors: DNA binding. Potency, µM (doses to about 57.1 µM), without a hit: top-dose activity change, negative = inhibition, actives largely listed as inhibitors. thiazole orange DNA binding displacement, fluorescence. hit rate 10% among 610. shares compounds with WRN helicase inh-1. AID 720499;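 note: drop in dye fluorescence marks compound binding to DNA; potency is the fitted concentration of half-maximal effect; % is set by controls: 0 for no effect and ±100 for the full control effect; nearly all actives have a fitted effect of over 60% in size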
# BLM helicase inh: blocks human BLM helicase in WRN counterscreen. shares compounds with WRN helicase inh-1. Recombinant BLM helicase DNA unwinding, red fluorescence. Potency, µM (doses to about 57.1 µM), for the others: at the top dose activity change, negative = inhibition, most hits filed as inhibitors. hit rate 60% among 610; note: potency is the fitted concentration of half-maximal effect; nearly all actives have a fitted effect of over 60% in size
# ADP-Glo counter: counter-screen for PI5P4K inhibitors: ADP-Glo detection interference, no enzyme. ADP-Glo detection counter-screen, luciferase luminescence, no enzyme. 1,100 tested, under 10 active. shares compounds with PI5P4Ka inh. Potency, µM (top dose mostly 76.9 µM), for inactives: top-dose activity change, negative = inhibition, actives largely listed as inhibitors. AID 743285
# An asterisk follows results filed as active; u = inconclusive; x = no result shown; ! = not active in a repeat; [ ] = remark or other dose. Shown are actives, neighbours in structure and some others; about 2.8% of the full set was active somewhere. Unless noted, calls come from the whole dose curve; as a rule, active = well fitted curve in the direction sought with a large enough effect; inconclusive = small, poorly fitted or top-dose-only effect, or another doubt; inactive = no such curve, though single readings can be large; an effect the other way counts as inactive or inconclusive.
SMILES,PI5P4Ka inh,WRN helicase inh-1,Pol iota inh,Pol eta inh-1,Pol kappa inh-1,POLB inh,Pol iota confirm,Pol eta inh-2,ADP-Glo counter,others
C/C(=N/OCO/N=C(/C)c1ccc(F)cc1)c1ccc(F)cc1,16.7,-26.9%,21.9%,-17.2%,0.0%,0.7%,x,x,x,
CCCCCCCCN1[C@@H](CC(=O)O)c2cc(C(F)(F)F)ccc2S1(=O)=O,-0.1,-7.8%,u,-2.4%,-18.0%,x,x,x,x,
Cc1cnc(C(=O)OCc2nc3ccsc3c(=O)[nH]2)cn1,-65.0*,50.1µM*,15.8µM*,10µM*,79.4µM*,x,26.7*,21.3*,-11.2%,
CCc1ccc(C(=O)c2cn(CC(=O)Nc3ccc4c(c3)OCO4)c3ccc(OC)cc3c2=O)cc1,x,x,u,44.7µM*,-21.6%,10µM*,21.2*,u,x,Pol kappa inh-2=16.8*
O=C(COc1ccc(/C=N/NC(=O)c2ccncc2)cc1)Nc1cccc([N+](=O)[O-])c1,4.3,-3.0%,u,9.9%,-4.5%,-8.0%,x,x,x,
Cc1cccc2sc(NC(=O)C3CCN(S(=O)(=O)c4cc([N+](=O)[O-])ccc4Cl)CC3)nc12,u,u,25.1µM*,11.2µM*,79.4µM*,u,u,75.7*,x,WRN helicase inh-2=u;TO displacement=u;BLM helicase inh=7.64µM*
O=C(NCc1nc2ccccc2[nH]1)c1ccc(S(=O)(=O)N2CCOCC2)cc1,5.1,-1.8%,4.4%,-9.2%,-12.8%,3.4%,x,x,x,PGK validate=-3.3%
Oc1ccc(C2CNCCc3c2cc(O)c(O)c3Cl)cc1 (stereo unspecified),4.9,u,14.1µM*!,u,-0.6%[60.1 µM],u,u,x,x,WRN helicase inh-2=19.2µM*;TO displacement=-0.8%;BLM helicase inh=24.1µM*
CC1(C)CC(=O)C(C(C2=C(O)CC(C)(C)CC2=O)c2cccs2)C(=O)C1 (stereo unspecified),u,u,u,0.6%,-4.4%,10.3%,x,x,x,WRN helicase inh-2=-8.1%;TO displacement=-7.2%;BLM helicase inh=-5.5%
COC(=O)CSc1nc(SC)nc2c1sc1nc(-c3ccco3)c3c(c12)CC(C)(C)OC3,-7.3,3.2%,45.1%,-6.1%,-7.8%,x,x,x,x,
O=C(NC1CCCC1)c1cnn2c1NC(=C1CC1)C=C2C(F)F,x,x,-15.1%,x,-13.9%,x,x,x,x,
FC(F)(F)C1=Nc2cccc3cccc(c23)N1,-82.4*,u,1.58µM*,2.24µM*,6.31µM*,x,16.8*,21.3*,-5.4%,Pol kappa inh-2=7.52*
CN(CC(=O)Nc1c(Cl)cccc1Cl)C(=O)c1cccc(-n2cccc2)c1,-78.0*,50.1µM*,14.1µM*,20µM*,79.4µM*,x,16.8*,30.1*,0.9%,
O=C(Nc1ccc(NC(=O)c2ccco2)c(Cl)c1)c1ccc2c(c1)OCCO2,1.4,u,u,u,u,u,u,x,x,
CCOC(=O)C1CCCN(C(=O)c2ccc(F)c(C)c2)CC1 (stereo unspecified),u,-3.5%,x,x,x,x,x,x,-1.0%,
COc1ccc(CCNC(=O)CNCC(c2ccccc2)N(C)C)cc1OC (stereo unspecified),-1.7,3.2%,23.4%,-15.6%,-5.2%,-1.1%,x,x,-2.0%,
COc1cccc(NC(=O)CN(C)C(=O)c2cc(-c3ccco3)nc3ccccc23)c1,-59.6*,-15.9%[11.6 µM],35.5µM*,u,u,x,37.7*,30.1*,-8.7%,
CC(OC(=O)/C(C#N)=C/c1ccc(N(C)C)cc1)C(=O)N(C)Cc1ccccc1 (stereo unspecified),1.5,44.7µM*,89.1µM*,50.1µM*,u,1.3%,26.7*,23.9*,x,WRN helicase inh-2=24.1µM*;TO displacement=73.9%;BLM helicase inh=21.5µM*
COc1cccc(C2C(C(=O)Nc3cccnc3)=C(C)Nc3nc(SCc4ccccc4)nn32)c1 (stereo unspecified),x,x,29.7%,-6.7%,5.8%,2.5%,x,x,x,
COc1ccc(N2Cc3cccc(C(=O)N4CCN(C(=O)c5ccco5)CC4)c3C2=O)cc1,-84.5*,50.1µM*,u,5.62µM*,u,10µM*,37.7*,60.1*,-5.0%,Pol kappa inh-2=42.3*
O=C(Nc1ccc(Br)cc1Br)c1cccc2c1C(=O)N(C1CCCCC1)C2,14.5,-12.2%,39.7%,-11.2%,0.0%,18.2%,x,x,x,
Cc1ccc(C)c(NC(=O)CN(C)C(=O)c2cccc(-n3cccc3)c2)c1,-60.0*,50.1µM*,8.91µM*,5.01µM*,39.8µM*,x,16.8*,26.9*,-1.0%,WRN helicase inh-2=21.5µM*;TO displacement=-2.4%;BLM helicase inh=10.8µM*
Cc1ccc(NC(=O)CN(C)C(=O)c2cccc(-n3cccc3)c2)cc1,-101.1*,35.5µM*,8.91µM*,2.51µM*,17.8µM*,x,15*,16.9*,-1.3%,WRN helicase inh-2=7.64µM*;TO displacement=-15.3%;BLM helicase inh=2.15µM*
COc1ccc(Cn2c(C)nc3c(c2=O)c2nc4ccccc4nc2n3Cc2ccco2)cc1,-58.6*,8.44µM*,3.16µM*,8.91µM*,35.5µM*,x,13.4*,30.1*,0.9%,
CCOc1ccc(NC(=O)/C(C#N)=C/c2ccc(N3CCCC3)c(C)c2)cc1,-7.8,3.9%,19.0%,8.7%,-4.7%,-17.1%,x,x,x,
O=C(O)/C(=C\c1cccc(C(F)(F)F)c1)c1ccc(S(=O)(=O)N2CCCC2)s1,-15.8,0.5%,u,u,-15.6%,x,x,x,x,
CCN(CC)C(=O)CC(c1cc(OC)c(OC)c(OC)c1)c1c(OC)cc(OC)c2c(-c3ccccc3)cc(=O)oc12 (stereo unspecified),-56.0*,-11.4%[11.6 µM],70.8µM*,39.8µM*,79.4µM*,39.8µM*,23.8*,60.1*,2.7%,
